# Records with an inconclusive call do not appear. Where a call stands in place of a potency, no number is given. Activity calls are given as the source filed them. Unless noted, calls come from the whole dose curve; as a rule, active = well fitted inhibition curve with a large enough effect; inconclusive = small, poorly fitted or top-dose-only effect; inactive = flat fitted curve, though single readings scatter.
# Tests used:
# [1] = qHTS drug screen for cell cycle checkpoint inhibitors in PARPi-resistant BRCA-mutant ovarian cancer cell lines. (AID 1963452; calls by dose curve; note: potency is the fitted concentration of half-maximal effect); settings: PEO1/OlaR viability, CellTiter-Glo luminescence, 96 h; for Z-AUC: stronger effect = lower value
# Outline: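 PEO1, PEO4 and PEO1/OlaR ovarian cancer cells, 600 per well, exposed 96 h at 37C to a dilution series. Viability read by CellTiter-Glo luminescence, normalized to DMSO and empty wells; activity summarized as Z-AUC.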
# [2] = qHTS profiling for inhibitors of Plasmodium falciparum proliferation (AID 504749); note: nearly all actives have a fitted effect of over 60% in size; note: potency is the fitted concentration of half-maximal effect; settings: P. falciparum in erythrocytes, SYBR Green DNA, 72 h
# Outline: (§1)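 Readout was DNA-dye fluorescence from lysed cultures, ex 485/em 535 nm. Parasitized red cells had grown 72 h with compound; data scaled between 0.29 uM artemisinin and DMSO wells and corrected using vehicle-only plates.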
# 3D7 = test: as above; settings: P. falciparum in erythrocytes, SYBR Green DNA, 72 h; series mostly up to 28.7 µM
# Outline: as §1
# 7G8 = test: as above; settings: P. falciparum in erythrocytes, SYBR Green DNA, 72 h; series mostly up to 28.7 µM
# Outline: as §1
# ATS189 = test: as above; settings: P. falciparum in erythrocytes, SYBR Green DNA, 72 h; series mostly up to 28.7 µM
# Outline: as §1
# ATS95 = test: as above; settings: P. falciparum in erythrocytes, SYBR Green DNA, 72 h; series mostly up to 28.7 µM
# Outline: as §1
# C2A = test: as above; settings: P. falciparum in erythrocytes, SYBR Green DNA, 72 h; series mostly up to 28.7 µM
# Outline: as §1
# CP185 = test: as above; settings: P. falciparum in erythrocytes, SYBR Green DNA, 72 h; series mostly up to 28.7 µM
# Outline: as §1
# CP191 = test: as above; settings: P. falciparum in erythrocytes, SYBR Green DNA, 72 h; series mostly up to 28.7 µM
# Outline: as §1
# CP192 = test: as above; settings: P. falciparum in erythrocytes, SYBR Green DNA, 72 h; series mostly up to 28.7 µM
# Outline: as §1
# CP194 = test: as above; settings: P. falciparum in erythrocytes, SYBR Green DNA, 72 h; series mostly up to 28.7 µM
# Outline: as §1
# CP201 = test: as above; settings: P. falciparum in erythrocytes, SYBR Green DNA, 72 h; series mostly up to 28.7 µM
# Outline: as §1
# CP203 = test: as above; settings: P. falciparum in erythrocytes, SYBR Green DNA, 72 h; series mostly up to 28.7 µM
# Outline: as §1
# CP211 = test: as above; settings: P. falciparum in erythrocytes, SYBR Green DNA, 72 h; series mostly up to 28.7 µM
# Outline: as §1
# CP215 = test: as above; settings: P. falciparum in erythrocytes, SYBR Green DNA, 72 h; series mostly up to 28.7 µM
# Outline: as §1
# CP217 = test: as above; settings: P. falciparum in erythrocytes, SYBR Green DNA, 72 h; series mostly up to 28.7 µM
# Outline: as §1
# AA1029 = test: as above; settings: P. falciparum in erythrocytes, SYBR Green DNA, 72 h; series mostly up to 28.7 µM
# Outline: as §1
# AS120 = test: as above; settings: P. falciparum in erythrocytes, SYBR Green DNA, 72 h; series mostly up to 28.7 µM
# Outline: as §1
# CP237 = test: as above; settings: P. falciparum in erythrocytes, SYBR Green DNA, 72 h; series mostly up to 28.7 µM
# Outline: as §1
# [3] = qHTS for identification of novel therapeutic agents for treatment of microphthalmiaassociated transcription factor (MiT) renal cell carcinoma (RCC) (AID 1963991); settings: CellTiter-Glo, 48 h, stronger effect = lower value
# Outline: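 Three TFE3-fusion RCC lines (UOK109, UOK124, UOK145), 500 cells/well in complete medium, were treated with MIPE 4.0 compounds for 48 hours at 37 C. Viability was by CellTiter-Glo luminescence, normalized to DMSO (100%) and empty wells (0%); curves fitted over 11 concentrations.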
# [4] = measured here: PEO1 parental Z-AUC
# [5] = at 28.7 µM (top of the series), parasite line A
# [6] = at 28.7 µM (top of the series), parasite line B
# [7] = TFE3-RCC UOK109 viability, measured here: UOK109 Z-AUC
# [8] = TFE3-RCC viability, measured here: UOK124 Z-AUC
# [9] = TFE3-RCC viability, measured here: UOK145 Z-AUC
# [10] = at 12.8 µM (top of the series), parasite line B
smiles,measurement,setting,value
CCCc1nc(C)c2c(=O)[nH]c(-c3cc(S(=O)(=O)N4CCN(CC)CC4)ccc3OCC)nn12,Z-AUC,[1],1.15 (inactive)
same,Z-AUC,[1]; [4],0.477
same,Z-AUC,[1]; measured here: PEO4 Z-AUC,0.621
same,"activity, negative = inhibition",[2]; [5],-13.4% (inactive)
same,"activity, negative = inhibition",[2]; [6],-10.2% (inactive)
same,Potency,3D7,inactive
same,Potency,7G8,7080 nM (active)
same,Potency,ATS189,inactive
same,Potency,ATS95,inactive
same,Potency,C2A,inactive
same,Potency,CP185,inactive
same,Potency,CP191,inactive
same,Potency,CP192,inactive
same,Potency,CP194,inactive
same,Potency,CP201,inactive
same,Potency,CP203,inactive
same,Potency,CP211,inactive
same,Potency,CP215,inactive
same,Potency,CP217,inactive
COc1cc(NCc2ccc3nc(N)nc(N)c3c2C)cc(OC)c1OC,Z-AUC,[1],0.262 (inactive)
same,Z-AUC,[1]; [4],0.153
same,Z-AUC,[1]; measured here: PEO4 Z-AUC,-0.254
same,Potency,[2]; parasite line A,3.5 nM (active)
same,Potency,[2]; parasite line B,7.1 nM (active)
same,Potency,3D7,6.3 nM (active)
same,Potency,7G8,79.4 nM (active)
same,Potency,AA1029,1000 nM (active)
same,Potency,AS120,1000 nM (active)
same,Potency,ATS189,282 nM (active)
same,Potency,ATS95,631 nM (active)
same,Potency,C2A,631 nM (active)
same,Potency,CP185,562 nM (active)
same,Potency,CP191,251 nM (active)
same,Potency,CP192,3010 nM (active)
same,Potency,CP194,2690 nM (active)
same,Potency,CP201,4780 nM (active)
same,Potency,CP203,4780 nM (active)
same,Potency,CP215,675 nM (active)
same,Potency,CP217,282 nM (active)
same,Potency,CP237,141 nM (active)
CN(Cc1cc(Br)cc(Br)c1N)C1CCCCC1,Z-AUC,[1],1.09 (inactive)
same,Z-AUC,[1]; [4],1.12
same,Z-AUC,[1]; measured here: PEO4 Z-AUC,1.04
same,z-score,[3]; [7],1.13
same,z-score,[3]; [8],0.389
same,z-score,[3]; [9],1.53
same,"activity, negative = inhibition",[2]; [5],-5.78% (inactive)
same,"activity, negative = inhibition",[2]; [6],-15.1% (inactive)
same,Potency,AA1029,inactive
same,Potency,AS120,inactive
same,Potency,ATS189,inactive
same,Potency,C2A,inactive
same,Potency,CP185,inactive
same,Potency,CP191,inactive
same,Potency,CP192,inactive
same,Potency,CP194,inactive
same,Potency,CP201,inactive
same,Potency,CP203,inactive
same,Potency,CP211,inactive
same,Potency,CP215,inactive
same,Potency,CP217,inactive
O=C(O)c1cn(C2CC2)c2cc(N3CCNCC3)c(F)cc2c1=O,Z-AUC,[1],0.135 (inactive)
same,Z-AUC,[1]; [4],0.154
same,Z-AUC,[1]; measured here: PEO4 Z-AUC,0.682
same,z-score,[3]; [7],1.77
same,z-score,[3]; [8],0.661
same,z-score,[3]; [9],1.11
same,"activity, negative = inhibition",[2]; [10],-28.9% (inactive)
same,Potency,3D7,inactive
same,Potency,7G8,3160 nM (active)
same,Potency,ATS189,inactive
same,Potency,C2A,inactive
same,Potency,CP191,inactive
same,Potency,CP217,inactive
COC(=O)Nc1nc2ccc(C(=O)c3ccccc3)cc2[nH]1,Potency,[1],436 nM (active)
same,Z-AUC,[1]; [4],-1.51
same,Z-AUC,[1]; measured here: PEO4 Z-AUC,-1.61
same,"activity, negative = inhibition","[2]; at 12.8 µM (top of the series), parasite line A",5.97% (inactive)
same,"activity, negative = inhibition",[2]; [10],9.61% (inactive)
same,Potency,3D7,inactive
same,Potency,7G8,inactive
same,Potency,AA1029,inactive
same,Potency,AS120,inactive
same,Potency,ATS189,inactive
same,Potency,ATS95,inactive
same,Potency,C2A,inactive
same,Potency,CP185,inactive
same,Potency,CP191,inactive
same,Potency,CP192,inactive
same,Potency,CP194,inactive
same,Potency,CP201,inactive
same,Potency,CP211,inactive
same,Potency,CP217,inactive
same,Potency,CP237,inactive
Cc1nnc(NS(=O)(=O)c2ccc(N)cc2)s1,Z-AUC,[1],1.31 (inactive)
same,Z-AUC,[1]; [4],0.997
same,Z-AUC,[1]; measured here: PEO4 Z-AUC,1.46
same,"activity, negative = inhibition",[2]; [5],1.45% (inactive)
same,"activity, negative = inhibition",[2]; [6],11.3% (inactive)
same,Potency,3D7,inactive
same,Potency,7G8,inactive
same,Potency,AA1029,inactive
same,Potency,AS120,inactive
same,Potency,ATS189,inactive
same,Potency,ATS95,inactive
same,Potency,C2A,inactive
same,Potency,CP185,inactive
same,Potency,CP191,inactive
same,Potency,CP192,inactive
same,Potency,CP194,inactive
same,Potency,CP201,inactive
same,Potency,CP203,inactive
same,Potency,CP211,inactive
same,Potency,CP215,inactive
same,Potency,CP217,inactive
same,Potency,CP237,inactive
